Results from PubChem BioAssay AID1159580 (chemical genetic matrix, 2015).
About 2,000 (36%) of roughly 5,500 compounds were called active. Another 18% or so got no clear call; they are omitted. Rule as the data show it: active = normalized growth mostly below about 0.91 (no sharp cut-off); inconclusive = no clear call, values can overlap the other calls; inactive = mostly above about 0.92. The list shows a part of the results.

Experiment: chemical genetic growth profiling, strain panel (AID 1159580);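 also: tested at 20 µM; growth read once vehicle control cultures reached saturation at 30 °C; 1 = growth at the plate median or of vehicle wells; lower values mean less growth of the strain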
Conditions: S. cerevisiae deletion strains, growth OD
[1] = locus YAR019C, strain CDC15, hits give low values
[2] = locus YBL105C, strain PKC1, hits give low values
[3] = locus YBR135W, strain CKS1, hits give low values
[4] = locus YBR136W, strain MEC1, hits give low values
[5] = locus YBR160W, strain CDC28, hits give low values
[6] = locus YDL017W, strain CDC7, hits give low values
[7] = locus YDL028C, strain MPS1, hits give low values
[8] = locus YDL101C, strain DUN1, hits give low values
[9] = locus YDL108W, strain KIN28, hits give low values
[10] = locus YDL132W, strain cdc53, hits give low values
[11] = locus YDL214C, strain PRR2, hits give low values
[12] = locus YDR052C, strain DBF4, hits give low values
[13] = locus YDR054C, strain cdc34, hits give low values
[14] = locus YDR226W, strain ADK1, hits give low values
[15] = locus YDR477W, strain SNF1, hits give low values
[16] = locus YER123W, strain YCK3, hits give low values
[17] = locus YER133W, strain GLC7, hits give low values
[18] = locus YFL009W, strain cdc4, hits give low values
[19] = locus YFL029C, strain CAK1, hits give low values
[20] = locus YFR003C, strain YPI1, hits give low values
[21] = locus YFR019W, strain FAB1, hits give low values
[22] = locus YFR028C, strain CDC14, hits give low values
[23] = locus YGR040W, strain KSS1, hits give low values
[24] = locus YGR052W, strain FMP48, hits give low values
[25] = locus YGR092W, strain DBF2, hits give low values
[26] = locus YHR030C, strain SLT2, hits give low values
[27] = locus YHR079C, strain IRE1, hits give low values
[28] = locus YHR082C, strain KSP1, hits give low values
[29] = locus YHR205W, strain SCH9, hits give low values
[30] = locus YIL147C, strain SLN1, hits give low values
[31] = locus YJL095W, strain BCK1, hits give low values
[32] = locus YJL128C, strain PBS2, hits give low values
[33] = locus YJL157C, strain FAR1, hits give low values
[34] = locus YJR016C, strain ILV3, hits give low values
[35] = locus YJR066W, strain TOR1 (second series), hits give low values
[36] = locus YJR066W, strain TOR1, hits give low values
[37] = locus YKL048C, strain ELM1, hits give low values
[38] = locus YKL067W, strain YNK1, hits give low values
[39] = locus YKL101W, strain HSL1, hits give low values
[40] = locus YKL193C, strain SDS22, hits give low values
[41] = locus YKL203C, strain TOR2, hits give low values
[42] = locus YLR113W, strain HOG1, hits give low values
[43] = locus YLR133W, strain CKI1, hits give low values
[44] = locus YLR403W, strain SFP1, hits give low values
[45] = locus YML070W, strain DAK1, hits give low values
[46] = locus YMR001C, strain CDC5, hits give low values
[47] = locus YMR205C, strain PFK2 (second series), hits give low values
[48] = locus YMR277W, strain FCP1, hits give low values
[49] = locus YNL006W, strain LST8, hits give low values
[50] = locus YNL020C, strain ARK1, hits give low values
[51] = locus YNL161W, strain CBK1, hits give low values
[52] = locus YNL183C, strain NPR1, hits give low values
[53] = locus YNL207W, strain RIO2, hits give low values
[54] = locus YNL222W, strain SSU72, hits give low values
[55] = locus YNL307C, strain MCK1 (second series), hits give low values
[56] = locus YOL078W, strain AVO1, hits give low values
[57] = locus YOL136C, strain PFK27, hits give low values
[58] = locus YOR061W, strain CKA2, hits give low values
[59] = locus YOR119C, strain RIO1, hits give low values
[60] = locus YOR231W, strain MKK1, hits give low values
[61] = locus YOR329C, strain SCD5, hits give low values
[62] = locus YPL031C, strain PHO85, hits give low values
[63] = locus YPL153C, strain RAD53, hits give low values
[64] = locus YPL204W, strain HRR25, hits give low values
[65] = locus YPL209C, strain IPL1, hits give low values
[66] = locus YPL256C, strain CLN2, hits give low values
[67] = locus YPR025C, strain CCL1, hits give low values
[68] = locus YPR106W, strain ISR1, hits give low values
[69] = locus YPR111W, strain DBF20, hits give low values
[70] = strain NNK1, hits give low values
[71] = strain TSCII, hits give low values

Measured: normalized growth

FC(F)(F)Sc1ccc(OCc2n[nH]c(=S)n2-c2ccccc2)cc1
active: [26] 0.814 | [42] 0.82 | [66] 0.82
inactive: [1] 0.989 | [2] 0.983 | [3] 0.988 | [4] 0.983 | [5] 0.988 | [6] 0.987 | [7] 0.986 | [8] 0.981 | [9] 0.987 | [10] 0.993 | [11] 0.945 | [12] 0.989 | [13] 0.978 | [14] 0.981 | [15] 0.943 | [16] 0.873 | [17] 0.911 | [18] 0.983 | [19] 0.989 | [20] 0.988 | [21] 0.936 | [22] 0.993 | [23] 0.949 | [24] 0.939 | [25] 0.874 | [27] 0.896 | [28] 0.963 | [29] 0.957 | [30] 0.984 | [31] 0.917 | [32] 0.94 | [33] 0.92 | [34] 0.984 | [35] 0.906 | [36] 0.945 | [37] 0.953 | [38] 0.934 | [39] 0.891 | [40] 0.994 | [41] 0.961 | [43] 0.938 | [44] 0.954 | [45] 0.92 | [46] 0.991 | [47] 0.946 | [48] 0.992 | [49] 0.986 | [50] 0.904 | [51] 0.986 | [52] 0.879 | [53] 0.985 | [54] 0.99 | [55] 0.91 | [56] 0.996 | [57] 0.931 | [58] 0.971 | [59] 1 | [60] 0.907 | [61] 0.985 | [62] 0.909 | [63] 0.916 | [64] 0.893 | [65] 0.984 | [67] 0.989 | [68] 0.979 | [69] 0.959 | [70] 0.977 | [71] 0.983

FC(F)(F)Oc1ccc(OCc2n[nH]c(=S)n2-c2ccc(Cl)cc2)cc1
inactive: [1] 0.984 | [2] 0.986 | [3] 0.989 | [4] 0.996 | [5] 0.991 | [6] 0.995 | [7] 0.99 | [8] 0.983 | [9] 0.987 | [10] 0.981 | [11] 1 | [12] 0.987 | [13] 0.989 | [14] 0.98 | [15] 0.994 | [16] 0.889 | [17] 1 | [18] 0.988 | [19] 0.985 | [20] 0.987 | [21] 0.988 | [22] 0.989 | [23] 1.01 | [24] 1.1 | [25] 0.944 | [26] 0.967 | [27] 1.07 | [28] 1.05 | [29] 1.01 | [30] 0.988 | [31] 1.15 | [32] 0.956 | [33] 1 | [34] 0.996 | [35] 0.986 | [36] 1.13 | [37] 0.965 | [38] 1.02 | [39] 0.986 | [40] 0.982 | [41] 1.05 | [42] 1.07 | [43] 1 | [44] 1 | [45] 1.01 | [46] 0.983 | [47] 1.01 | [48] 0.99 | [49] 0.986 | [50] 0.994 | [51] 0.989 | [52] 1.12 | [53] 0.99 | [54] 0.985 | [55] 0.999 | [56] 0.986 | [57] 0.994 | [58] 1.01 | [59] 1.02 | [60] 1.09 | [61] 0.99 | [62] 0.973 | [63] 0.983 | [64] 0.975 | [65] 0.987 | [66] 1.04 | [67] 0.991 | [68] 0.996 | [69] 0.992 | [70] 0.999 | [71] 0.987

CC(C)(C)OC(=O)NCc1n[nH]c(=S)n1-c1ccccc1
inactive: locus YAL013W, strain DEP1, hits give low values 1.03 | locus YBR229C, strain ROT2, hits give low values 1.01 | [8] 1.02 | locus YDL134C, strain PPH21, hits give low values 1.01 | locus YDR150W, strain NUM1, hits give low values 1 | locus YEL061C, strain CIN8, hits give low values 0.993 | locus YGR078C, strain PAC10, hits give low values 1.01 | locus YGR229C, strain SMI1, hits give low values 0.999 | [26] 1.09 | locus YHR087W, strain rtc3, hits give low values 1.01 | locus YJR043C, strain POL32, hits give low values 1.04 | locus YJR075W, strain HOC1, hits give low values 0.995 | locus YLR039C, strain RIC1, hits give low values 0.998 | locus YLR058C, strain SHM2 (second series), hits give low values 1.02 | locus YLR085C, strain ARP6, hits give low values 1.02 | locus YLR262C, strain YPT6, hits give low values 1.07 | locus YML094W, strain GIM5, hits give low values 1.01 | locus YMR219W, strain ESC1, hits give low values 1.01 | locus YMR263W, strain SAP30, hits give low values 1.01 | locus YNL153C, strain GIM3, hits give low values 0.958 | locus YNL298W, strain CLA4 (second series), hits give low values 1.06 | locus YNL322C, strain KRE1, hits give low values 0.999 | locus YNR030W, strain Alg12, hits give low values 1.01 | locus YPL055C, strain LGE1, hits give low values 1.02 | locus YPL241C, strain CIN2, hits give low values 0.994 | locus YPR135W, strain CTF4, hits give low values 1.12
